Drawing on ChEMBL document CHEMBL3988442, “University of Dundee, Small-Polar-MMV Screening Library” (2021), this text covers Percent Effect for eleven compounds.

Design in all cases: scale not given: direction of the effect not stated beside the values
In assay [1] the target is Protein translocase subunit SecA (Escherichia coli (strain K12)) (UniProt P10408). As to the kind of experiment: Assay to Identify E. coli SecA ATPase Inhibitors. It counts as functional. The settings on record: 30 µM.
Assay [2] addresses T1, Ubiquitin-activating enzyme e1, putative (Leishmania donovani (strain BPK282A1)) (UniProt E9BSI1).
T1 sequence (whole entry): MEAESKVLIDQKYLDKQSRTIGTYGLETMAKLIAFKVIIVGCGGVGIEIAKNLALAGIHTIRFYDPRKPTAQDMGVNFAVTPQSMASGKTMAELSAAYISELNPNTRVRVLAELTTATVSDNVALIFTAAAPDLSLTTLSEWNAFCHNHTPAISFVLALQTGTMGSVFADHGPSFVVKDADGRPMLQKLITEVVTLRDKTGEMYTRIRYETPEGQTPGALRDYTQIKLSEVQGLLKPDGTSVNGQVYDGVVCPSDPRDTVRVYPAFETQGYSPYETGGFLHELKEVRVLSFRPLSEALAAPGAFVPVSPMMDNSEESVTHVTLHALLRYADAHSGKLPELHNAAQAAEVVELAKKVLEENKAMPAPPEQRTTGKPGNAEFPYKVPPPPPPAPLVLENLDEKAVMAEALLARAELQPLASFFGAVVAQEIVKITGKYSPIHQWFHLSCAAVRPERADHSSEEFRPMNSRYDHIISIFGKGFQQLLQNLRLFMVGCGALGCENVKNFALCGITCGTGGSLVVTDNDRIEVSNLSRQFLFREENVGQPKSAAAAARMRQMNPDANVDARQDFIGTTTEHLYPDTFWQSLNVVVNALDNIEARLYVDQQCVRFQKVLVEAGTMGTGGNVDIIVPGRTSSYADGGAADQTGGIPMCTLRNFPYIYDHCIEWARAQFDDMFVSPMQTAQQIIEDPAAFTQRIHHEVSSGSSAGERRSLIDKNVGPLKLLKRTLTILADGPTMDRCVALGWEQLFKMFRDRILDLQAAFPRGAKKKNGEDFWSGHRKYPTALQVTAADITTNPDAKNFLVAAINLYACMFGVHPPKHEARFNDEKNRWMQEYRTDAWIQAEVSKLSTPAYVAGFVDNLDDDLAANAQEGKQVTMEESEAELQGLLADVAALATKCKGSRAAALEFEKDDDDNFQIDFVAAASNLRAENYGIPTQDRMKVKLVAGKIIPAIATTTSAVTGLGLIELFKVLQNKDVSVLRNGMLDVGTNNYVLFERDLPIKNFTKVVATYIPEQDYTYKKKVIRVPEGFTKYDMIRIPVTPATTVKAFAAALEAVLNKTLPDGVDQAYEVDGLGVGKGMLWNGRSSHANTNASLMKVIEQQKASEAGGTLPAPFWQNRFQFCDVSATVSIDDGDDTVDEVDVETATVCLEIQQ
In words: Leishmania donovani Ubiquitin Activating Enzyme (LdE1). It counts as functional. The settings on record: 30 µM.

The target of assay [3] is AMP-activated protein kinase, AMPK (Homo sapiens) (UniProt P54646+O43741+P54619+Q9UGJ0+Q9Y478+Q13131+Q9UGI9). In words: AMP-dependent Kinase enzyme assay. An in vitro enzyme assay that detects ADP turnover that is directly proportional to AMPK activity. This uses naive AMPK that is activated during the assay with MK-8722. It counts as functional. The settings on record: 30 µM.

Assay [4] concerns the target Sialic acid-binding Ig-like lectin 9 (Homo sapiens) (UniProt Q9Y336). In words: Hs-Siglec9 ALPHAscreen SOP 20170721. The settings on record: 10 µM.
In another assay the test system is Trypanosoma cruzi. In words: Trypanosoma cruzi phosphomannomutase and mannose-1-phosphate guanylyltransferase assay. Format: functional. The settings on record: 10 µM.
Assay [5] addresses T2, Arginase-2, mitochondrial (Homo sapiens) (UniProt P78540).
T2 sequence (whole entry): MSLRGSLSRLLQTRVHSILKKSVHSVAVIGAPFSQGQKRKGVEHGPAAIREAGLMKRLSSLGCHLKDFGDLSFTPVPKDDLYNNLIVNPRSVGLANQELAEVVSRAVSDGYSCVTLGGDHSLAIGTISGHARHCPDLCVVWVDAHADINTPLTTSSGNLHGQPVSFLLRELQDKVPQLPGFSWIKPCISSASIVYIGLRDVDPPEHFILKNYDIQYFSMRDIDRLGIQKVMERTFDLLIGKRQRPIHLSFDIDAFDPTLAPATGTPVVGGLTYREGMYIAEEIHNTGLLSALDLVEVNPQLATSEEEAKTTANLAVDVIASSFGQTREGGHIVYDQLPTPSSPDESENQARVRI
As to the kind of experiment: in vitro enzyme assay to detect the production of urea directly proportional to the activity of Arginase II. Further: in the data most compounds retested in dose-response had high values. Format: functional. The settings on record: 33.3 µM.

Assay [6] concerns the target T3, Proteasome subunit beta (Trypanosoma cruzi) (UniProt O96673).
T3 sequence (whole entry): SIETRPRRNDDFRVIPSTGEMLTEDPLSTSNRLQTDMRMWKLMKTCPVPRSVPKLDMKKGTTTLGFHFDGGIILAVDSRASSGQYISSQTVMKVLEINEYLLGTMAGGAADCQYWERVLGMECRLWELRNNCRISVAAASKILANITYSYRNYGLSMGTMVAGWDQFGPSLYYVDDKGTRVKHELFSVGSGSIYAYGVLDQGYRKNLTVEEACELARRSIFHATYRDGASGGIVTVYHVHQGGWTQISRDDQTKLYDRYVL
In words: Trypanosoma cruzi proteasome chymotrypsin-like activity (TcProtChymo) assay. Further: in the data most compounds retested in dose-response had high values. It counts as functional. The settings on record: 9.37 µM.

Another assay is filed under the species Homo sapiens. In words: To identify inhibition of the IFN signalling (Jak-Stat) pathway via expression of an eGFP reporter gene under the control of an IFN-stimulated response element (ISRE) containing MxA promoter. It counts as functional. The settings on record: 30 µM.
Assay [7] addresses T4, Tyrosyl-tRNA synthetase, putative (Trypanosoma cruzi (strain CL Brener)) (UniProt Q4DSP6).
T4 sequence (whole entry): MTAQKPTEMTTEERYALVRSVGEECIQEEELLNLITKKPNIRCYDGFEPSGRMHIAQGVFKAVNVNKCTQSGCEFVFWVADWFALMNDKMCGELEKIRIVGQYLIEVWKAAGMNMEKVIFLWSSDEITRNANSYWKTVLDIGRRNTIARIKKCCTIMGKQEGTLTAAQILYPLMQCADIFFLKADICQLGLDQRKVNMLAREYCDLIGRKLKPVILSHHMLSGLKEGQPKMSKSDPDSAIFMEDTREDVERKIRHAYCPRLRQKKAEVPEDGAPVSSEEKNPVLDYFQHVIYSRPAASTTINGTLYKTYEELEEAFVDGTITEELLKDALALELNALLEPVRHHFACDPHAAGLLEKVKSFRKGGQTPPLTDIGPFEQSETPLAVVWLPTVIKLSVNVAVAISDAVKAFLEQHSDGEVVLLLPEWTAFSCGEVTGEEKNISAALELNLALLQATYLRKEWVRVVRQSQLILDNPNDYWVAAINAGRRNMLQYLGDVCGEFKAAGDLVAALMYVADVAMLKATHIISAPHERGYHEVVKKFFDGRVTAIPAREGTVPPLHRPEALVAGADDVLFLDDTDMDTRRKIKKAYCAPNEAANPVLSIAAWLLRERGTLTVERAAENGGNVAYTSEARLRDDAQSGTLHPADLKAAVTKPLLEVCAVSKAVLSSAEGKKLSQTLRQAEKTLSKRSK
In words: Trypanosoma cruzi tyrosyl tRNA synthetase (TcYRS) _High Tyrosine SOP. Further: in the data most compounds retested in dose-response had high values. Format: functional. The settings on record: 30 µM.

Assay [8] concerns the target T4, Tyrosyl-tRNA synthetase, putative (Trypanosoma cruzi (strain CL Brener)). In words: Trypanosoma cruzi tyrosyl tRNA synthetase (TcYRS) SOP. It counts as functional. The settings on record: 30 µM.
Assay [9] concerns the target Chromo domain-containing protein 1 (Saccharomyces cerevisiae (strain ATCC 204508 / S288c) (Baker's yeast)) (UniProt P32657). As to the kind of experiment: ScCHD-1 Enzyme Inhibition Assay. Further: in the data most compounds retested in dose-response had high values. Format: functional. The settings on record: 30 µM.

For some of these results: Potency and affinity values are given separately.

Protein translocase subunit SecA (Escherichia coli (strain K12)), sequence (P10408 whole entry): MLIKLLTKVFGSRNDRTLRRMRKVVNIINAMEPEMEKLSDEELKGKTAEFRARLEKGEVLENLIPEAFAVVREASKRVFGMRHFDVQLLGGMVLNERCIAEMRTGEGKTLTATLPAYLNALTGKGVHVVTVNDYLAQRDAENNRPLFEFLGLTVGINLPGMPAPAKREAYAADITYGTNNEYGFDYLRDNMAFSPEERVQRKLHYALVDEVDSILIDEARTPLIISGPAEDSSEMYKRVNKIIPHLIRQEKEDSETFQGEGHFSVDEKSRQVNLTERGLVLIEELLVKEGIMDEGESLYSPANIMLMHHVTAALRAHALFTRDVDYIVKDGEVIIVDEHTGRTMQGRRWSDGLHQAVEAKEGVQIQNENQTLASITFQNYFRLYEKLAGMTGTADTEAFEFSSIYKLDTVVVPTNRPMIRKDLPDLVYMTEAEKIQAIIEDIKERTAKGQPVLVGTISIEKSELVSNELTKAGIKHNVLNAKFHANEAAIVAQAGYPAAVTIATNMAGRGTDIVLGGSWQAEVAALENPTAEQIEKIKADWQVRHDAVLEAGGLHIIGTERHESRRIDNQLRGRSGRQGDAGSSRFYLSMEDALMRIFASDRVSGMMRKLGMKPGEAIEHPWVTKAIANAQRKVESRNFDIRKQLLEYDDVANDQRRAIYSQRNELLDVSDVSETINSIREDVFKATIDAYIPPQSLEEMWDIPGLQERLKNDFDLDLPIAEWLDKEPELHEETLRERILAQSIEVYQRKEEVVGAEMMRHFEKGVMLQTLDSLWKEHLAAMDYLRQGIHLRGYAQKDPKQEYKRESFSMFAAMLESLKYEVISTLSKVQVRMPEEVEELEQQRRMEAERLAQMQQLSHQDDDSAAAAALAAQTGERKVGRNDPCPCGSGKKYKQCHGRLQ
Sialic acid-binding Ig-like lectin 9 (Homo sapiens), sequence (Q9Y336 whole entry): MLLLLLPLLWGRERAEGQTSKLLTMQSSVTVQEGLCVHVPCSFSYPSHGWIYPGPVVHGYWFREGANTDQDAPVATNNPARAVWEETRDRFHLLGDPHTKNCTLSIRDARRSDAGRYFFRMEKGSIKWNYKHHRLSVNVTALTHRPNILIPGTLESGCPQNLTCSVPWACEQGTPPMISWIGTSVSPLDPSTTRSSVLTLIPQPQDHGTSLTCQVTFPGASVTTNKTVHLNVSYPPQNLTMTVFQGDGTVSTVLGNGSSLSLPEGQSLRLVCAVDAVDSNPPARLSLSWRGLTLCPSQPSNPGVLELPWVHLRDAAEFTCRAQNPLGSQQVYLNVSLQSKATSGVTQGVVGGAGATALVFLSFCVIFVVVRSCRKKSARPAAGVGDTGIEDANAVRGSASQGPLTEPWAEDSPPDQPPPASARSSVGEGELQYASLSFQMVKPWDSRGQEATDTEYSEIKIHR
Chromo domain-containing protein 1 (Saccharomyces cerevisiae (strain ATCC 204508 / S288c) (Baker's yeast)), sequence (P32657 whole entry, the tested form may be a part): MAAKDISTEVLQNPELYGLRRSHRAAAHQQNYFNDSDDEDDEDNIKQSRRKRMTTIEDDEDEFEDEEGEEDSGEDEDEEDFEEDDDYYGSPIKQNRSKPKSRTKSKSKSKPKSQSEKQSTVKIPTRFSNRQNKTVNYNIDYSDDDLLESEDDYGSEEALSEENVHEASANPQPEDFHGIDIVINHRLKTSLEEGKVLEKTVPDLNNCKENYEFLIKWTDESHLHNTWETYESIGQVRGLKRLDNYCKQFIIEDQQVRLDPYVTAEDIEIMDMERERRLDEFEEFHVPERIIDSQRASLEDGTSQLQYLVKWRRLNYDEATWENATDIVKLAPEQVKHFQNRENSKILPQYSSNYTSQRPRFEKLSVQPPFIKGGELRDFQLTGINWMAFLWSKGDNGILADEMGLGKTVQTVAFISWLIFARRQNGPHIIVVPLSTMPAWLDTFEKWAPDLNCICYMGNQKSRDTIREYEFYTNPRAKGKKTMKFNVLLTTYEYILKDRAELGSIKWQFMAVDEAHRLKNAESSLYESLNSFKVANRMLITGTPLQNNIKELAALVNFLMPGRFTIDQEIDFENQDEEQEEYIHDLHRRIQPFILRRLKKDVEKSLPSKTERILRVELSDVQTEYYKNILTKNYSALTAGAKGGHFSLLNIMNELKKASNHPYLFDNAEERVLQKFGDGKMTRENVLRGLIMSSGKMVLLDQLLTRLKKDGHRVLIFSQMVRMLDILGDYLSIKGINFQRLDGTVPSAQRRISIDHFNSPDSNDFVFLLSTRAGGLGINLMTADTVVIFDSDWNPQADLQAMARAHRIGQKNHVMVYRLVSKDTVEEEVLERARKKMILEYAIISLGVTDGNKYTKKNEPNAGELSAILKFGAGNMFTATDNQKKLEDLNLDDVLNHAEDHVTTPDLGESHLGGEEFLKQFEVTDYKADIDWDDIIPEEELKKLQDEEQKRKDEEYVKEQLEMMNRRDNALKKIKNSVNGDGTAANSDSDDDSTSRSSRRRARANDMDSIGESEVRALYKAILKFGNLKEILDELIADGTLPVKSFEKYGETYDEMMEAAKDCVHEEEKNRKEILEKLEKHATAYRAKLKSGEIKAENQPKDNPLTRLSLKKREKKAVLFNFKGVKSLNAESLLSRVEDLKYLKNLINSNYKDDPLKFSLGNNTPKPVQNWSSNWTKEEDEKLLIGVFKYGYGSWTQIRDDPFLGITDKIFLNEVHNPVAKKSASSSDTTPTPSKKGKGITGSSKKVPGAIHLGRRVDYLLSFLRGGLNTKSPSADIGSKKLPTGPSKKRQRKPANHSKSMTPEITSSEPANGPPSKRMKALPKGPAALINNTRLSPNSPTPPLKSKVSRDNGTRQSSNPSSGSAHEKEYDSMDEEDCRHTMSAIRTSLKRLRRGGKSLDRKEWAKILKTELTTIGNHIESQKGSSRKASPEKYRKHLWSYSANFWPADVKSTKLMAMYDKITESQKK

On to `CCC(CC)C(O)CNC(=O)Nc1cc(C)nn1C` (stereo unspecified), for which the Percent Effect in assay [1] was -6.46%; in assay [2] it was 5.06%; in [3] it was 0.487%; in assay [4], 6.21%; with Trypanosoma cruzi, 6.7%; in assay [5] it was -1.9%. For the same compound, the Percent Effect in [6] was 5.16%; in the assay filed under Homo sapiens it was -23.6%; in assay [7] it was 1.48%; in assay [8] it was 16.5%; in [9], -6.04%.
Consider `O=C(CCn1cccn1)N1C[C@@H]2CC[C@H](C1)N(Cc1ccccn1)C2=O`, for which the Percent Effect was -3.32% in [1]; 5.41% in [2]; -4.57% in [3]; 4.2% in [4]; 2.51% with Trypanosoma cruzi; 0.476% in assay [5]. For the same compound, the Percent Effect is 1.72% in assay [6]; 3.77% in the assay listed under Homo sapiens; 5.82% in [7]; 14.6% in assay [8]; -3.35% in assay [9].
As for `COc1cccc(C(=O)N2CCCC(c3cc(C)[nH]n3)C2)c1OC` (stereo unspecified), the Percent Effect in assay [1] was -3.02%; in assay [2] it was 10.8%; in assay [3], -3.74%; in assay [4], -1.79%; in the assay with Trypanosoma cruzi, 8.4%; in assay [5] it was -2.81%. For the same compound, the Percent Effect in assay [6] was 11.7%; in the assay listed under Homo sapiens it was 17.4%; in assay [7], 4.43%; in assay [8], 16.1%; in assay [9] it was -5.21%.
`CCCc1nc(C)c(C(=O)NS(=O)(=O)c2ccc(C#N)cc2)s1`: the Percent Effect in assay [1] is -4.98%; in assay [2], 10.8%; in assay [3], -2.15%; in [4], 25.9%; with Trypanosoma cruzi it was 6.18%; in [5], 0.476%. The Percent Effect was 9.14% in [6]; 2.07% in the assay filed under Homo sapiens; 0.529% in assay [7]; 9.76% in assay [8]; -9.01% in [9].
With `COc1ccc(NC(=O)Cn2nc(C)c(C)cc2=O)cc1OC`, the Percent Effect is -0.134% in [1]; 0% in assay [2]; -0.466% in assay [3]; 23.4% in assay [4]; 5.79% with Trypanosoma cruzi; 20.5% in assay [5]. Also, the Percent Effect in assay [6] is 8.97%; in the assay listed under Homo sapiens, 2.79%; in assay [7], 0.529%; in assay [8], 9.76%; in [9] it was -7.49%.
As to `CC(=O)N1CCN(C(=O)c2cc(-n3cnnn3)ccc2Cl)CC1`, the Percent Effect in assay [1] was -7.31%; in assay [2] it was 2.63%; in assay [3], -6.84%; in [4] it was 0.287%; with Trypanosoma cruzi, -2.63%; in [5] it was -4.73%. For the same compound, the Percent Effect in assay [6] was 6.04%; in the assay filed under Homo sapiens it was 9.34%; in assay [7], -2.13%; in assay [8], -2.6%; in [9], 0.334%.
On to `N#CCCCS(=O)(=O)N1CCCC1CC(=O)c1cccs1` (stereo unspecified), for which the Percent Effect in [1] was -2.19%; in [2], 2.7%; in assay [3], -3.83%; in assay [4] it was 2.31%; in the assay on Trypanosoma cruzi it was -1.93%; in assay [5], -3.81%. Besides, the Percent Effect is 3.1% in [6]; -1.42% in the assay listed under Homo sapiens; -0.529% in [7]; -4.88% in [8]; -0.34% in [9].
For the compound `CNC(=O)[C@H]1C[C@@H]2CN(S(=O)(=O)c3ccccc3)C[C@@H]2N1C`, the Percent Effect was -2.19% in assay [1]; -5.2% in assay [2]; 3.6% in assay [3]; 3.49% in assay [4]; -0.492% with Trypanosoma cruzi; -13.8% in assay [5]. Further, the Percent Effect in [6] was 1.83%; in the assay filed under Homo sapiens, 6.5%; in assay [7], 2.15%; in assay [8] it was -1.24%; in assay [9] it was 2.52%.
On to `O=C(NCc1nncn1-c1ccccc1)C1CC(=O)N(CC2CC2)C1` (stereo unspecified), for which the Percent Effect in assay [1] was -6.4%; in assay [2], 5.41%; in assay [3], -8.14%; in [4], 7.22%; in the assay with Trypanosoma cruzi, -3.3%; in [5] it was 24.4%. Besides, the Percent Effect in assay [6] is -0.901%; in the assay filed under Homo sapiens it was 8.14%; in [7] it was 3.45%; in assay [8] it was 3.7%; in assay [9], -2.19%.
For `Cc1cnn(CC2CCCN2Cc2nnc(Cc3ccccc3)o2)c1` (stereo unspecified), the Percent Effect was -4.98% in assay [1]; 10.8% in assay [2]; -8.22% in assay [3]; -3.85% in [4]; -9.15% in the assay on Trypanosoma cruzi; 6.81% in [5]. Besides, the Percent Effect is 3.96% in assay [6]; 19.9% in the assay listed under Homo sapiens; 4.43% in assay [7]; 3.7% in assay [8]; -4.25% in [9].
With `Cc1nc(N(C)C)nc2c1COCC21CCN(C(=O)NC(C)C)C1` (stereo unspecified), the Percent Effect in assay [1] was -5.29%; in assay [2] it was 0%; in assay [3], -0.0672%; in [4], 2.32%; in the assay on Trypanosoma cruzi, 2.15%; in assay [5], -2.08%. In addition, the Percent Effect was 4.82% in [6]; -1.11% in the assay listed under Homo sapiens; 0.99% in assay [7]; 18.3% in assay [8]; -4.61% in assay [9].
